Data taken from the supplement of paper PMC3414501.
Where a name gives a salt, the structure may show the parent alone.

Assays:
[1] = test system: S. cerevisiae SK1 pCDA2-eGFP (USY613), sporulating; test: CDA2-GFP sporulation assay sensitivity score (z-score vs DMSO controls); higher = stronger inhibition of sporulation, active = hit call of the paper;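 note: active if sensitivity score above 5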
[2] = test system: S. cerevisiae NKY1551 his4x/his4B, sporulating; test: HIS4 meiotic recombination assay sensitivity score (z-score vs DMSO controls); higher = stronger inhibition of sporulation/recombination, active = hit call of the paper;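 note: active if sensitivity score above 5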
[3] = test system: S. cerevisiae AD1-9 (efflux-pump deficient), vegetative growth in YPD; test: growth sensitivity score (doubling time z-score vs DMSO controls); higher = slower growth, strongly negative scores also mark growth inhibition (complete suppression), active = hit call of the paper
In short: (§1)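 Optical density of Saccharomyces cerevisiae cultures in microtiter plates was followed every 15 min for 24 hours after seeding at an OD600 of 0.065. Eight solvent-only wells were run per experiment. Growth sensitivity scores were found by subtracting the solvent-only mean from the compound mean and dividing by the solvent-only standard deviation.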

[4] = test system: S. cerevisiae BY4741 (wild-type), vegetative growth in YPD; test: as above
In short: as §1

SMILES: CCN1CCC[C@H]1CNC(=O)c1cc(S(N)(=O)=O)ccc1OC [Levosulpiride] (stock concentration (mM, diluted 1:100): 10)
- CDA2-GFP sporulation assay sensitivity score [1]: 0.11 (inactive)
- HIS4 meiotic recombination assay sensitivity score [2]: 0.77 (inactive)
- growth sensitivity score [3]: -0.24 (inactive)
- growth sensitivity score [4]: 0.25 (inactive)

SMILES: C[C@H]1COc2c(C3(N)CC3)c(F)cc3c(=O)c(C(=O)O)cn1c23 [Pazufloxacin] (stock concentration (mM, diluted 1:100): 10)
- CDA2-GFP sporulation assay sensitivity score [1]: 0.17 (inactive)
- HIS4 meiotic recombination assay sensitivity score [2]: -0.93 (inactive)
- growth sensitivity score [3]: 0.07 (inactive)
- growth sensitivity score [4]: -1.05 (inactive)

SMILES: CC(=O)[C@@]1(O)CC[C@H]2[C@@H]3C[C@H](C)C4=CC(=O)CC[C@]4(C)[C@H]3CC[C@@]21C [Medroxyprogesterone] (stock concentration (mM, diluted 1:100): 10)
- CDA2-GFP sporulation assay sensitivity score [1]: -0.44 (inactive)
- HIS4 meiotic recombination assay sensitivity score [2]: 0.24 (inactive)
- growth sensitivity score [3]: 4.15 (active)
- growth sensitivity score [4]: -0.01 (inactive)

SMILES: C#C[C@]1(O)CC[C@H]2[C@@H]3CCc4cc(O)ccc4[C@H]3CC[C@@]21C [Ethynylestradiol] (stock concentration (mM, diluted 1:100): 10)
- CDA2-GFP sporulation assay sensitivity score [1]: 6.44 (inactive)
- HIS4 meiotic recombination assay sensitivity score [2]: -1.32 (inactive)
- growth sensitivity score [3]: 229 (active)
- growth sensitivity score [4]: 2.85 (active)

SMILES: OC[C@H]1O[C@@H](Oc2cc(O)cc(/C=C/c3ccc(O)cc3)c2)[C@H](O)[C@@H](O)[C@@H]1O [Piceid] (stock concentration (mM, diluted 1:100): 10)
- CDA2-GFP sporulation assay sensitivity score [1]: 0.56 (inactive)
- HIS4 meiotic recombination assay sensitivity score [2]: -1.14 (inactive)
- growth sensitivity score [3]: 0.32 (inactive)
- growth sensitivity score [4]: -0.24 (inactive)

SMILES: C[C@@H]1C[C@H]2[C@@H]3CCC4=CC(=O)C=C[C@]4(C)[C@@]3(F)[C@@H](O)C[C@]2(C)[C@H]1C(=O)CO [Desoximetasone] (stock concentration (mM, diluted 1:100): 10)
- CDA2-GFP sporulation assay sensitivity score [1]: 0.62 (inactive)
- HIS4 meiotic recombination assay sensitivity score [2]: -1.12 (inactive)
- growth sensitivity score [3]: 2.17 (active)
- growth sensitivity score [4]: 1.97 (inactive)

SMILES: CN1CCN(c2c(F)cc3c(=O)c(C(=O)O)cn4c3c2SCC4)CC1 [Rufloxacin hydrochloride] (stock concentration (mM, diluted 1:100): 10)
- CDA2-GFP sporulation assay sensitivity score [1]: -0.17 (inactive)
- HIS4 meiotic recombination assay sensitivity score [2]: -0.04 (inactive)
- growth sensitivity score [3]: 17.4 (active)
- growth sensitivity score [4]: -0.18 (inactive)

SMILES: C#C[C@]1(O)CC[C@H]2[C@@H]3CCC4=CC(=O)CC[C@@H]4[C@H]3CC[C@@]21CC [Levonorgestrel] (stock concentration (mM, diluted 1:100): 10)
- CDA2-GFP sporulation assay sensitivity score [1]: 0.19 (inactive)
- HIS4 meiotic recombination assay sensitivity score [2]: -2.79 (inactive)
- growth sensitivity score [3]: -0.41 (inactive)
- growth sensitivity score [4]: 0.89 (inactive)

SMILES: COc1ccc2cc([C@H](C)C(=O)O)ccc2c1 [Naproxen sodium] (stock concentration (mM, diluted 1:100): 10)
- CDA2-GFP sporulation assay sensitivity score [1]: 1.69 (inactive)
- HIS4 meiotic recombination assay sensitivity score [2]: -0.09 (inactive)
- growth sensitivity score [3]: 1.41 (inactive)
- growth sensitivity score [4]: -0.72 (inactive)

SMILES: O=C(NCCO[N+](=O)[O-])c1cccnc1 [Nicorandil] (stock concentration (mM, diluted 1:100): 10)
- CDA2-GFP sporulation assay sensitivity score [1]: -0.11 (inactive)
- HIS4 meiotic recombination assay sensitivity score [2]: 0.03 (inactive)
- growth sensitivity score [3]: -1.47 (inactive)
- growth sensitivity score [4]: -2.59

SMILES: O=C(O)COCCN1CCN([C@H](c2ccccc2)c2ccc(Cl)cc2)CC1 [Levocetirizine] (stock concentration (mM, diluted 1:100): 10.7)
- CDA2-GFP sporulation assay sensitivity score [1]: -2.92 (inactive)
- HIS4 meiotic recombination assay sensitivity score [2]: -0.24 (inactive)
- growth sensitivity score [3]: -1.54 (inactive)
- growth sensitivity score [4]: -0.8 (inactive)

SMILES: O=C1N(c2ccccc2)c2ccccc2C1(Cc1ccncc1)Cc1ccncc1 (stock concentration (mM, diluted 1:100): 10)
- CDA2-GFP sporulation assay sensitivity score [1]: 0.26 (inactive)
- HIS4 meiotic recombination assay sensitivity score [2]: 0.8 (inactive)
- growth sensitivity score [3]: 8.78 (active)
- growth sensitivity score [4]: 1.8 (inactive)

SMILES: CN(C)CCC=C1c2ccccc2COc2ccccc21 [Doxepin] (stock concentration (mM, diluted 1:100): 10)
- CDA2-GFP sporulation assay sensitivity score [1]: 18.2 (active)
- HIS4 meiotic recombination assay sensitivity score [2]: 3.87 (inactive)
- growth sensitivity score [3]: 5.43 (active)
- growth sensitivity score [4]: 1.16 (inactive)

SMILES: COc1cc(C[C@@H](CO)[C@H](CO)Cc2ccc(O)c(OC)c2)ccc1O [Secoisolariciresinol] (stock concentration (mM, diluted 1:100): 10)
- CDA2-GFP sporulation assay sensitivity score [1]: -0.44 (inactive)
- HIS4 meiotic recombination assay sensitivity score [2]: -0.73 (inactive)
- growth sensitivity score [3]: 0.75 (inactive)
- growth sensitivity score [4]: -0.92 (inactive)

SMILES: CC[C@@H]1C(=O)OC[C@@H]1Cc1cncn1C [Pilocarpine hydrochloride] (stock concentration (mM, diluted 1:100): 10)
- CDA2-GFP sporulation assay sensitivity score [1]: 1.83 (inactive)
- HIS4 meiotic recombination assay sensitivity score [2]: -0.54 (inactive)
- growth sensitivity score [3]: 0.16 (inactive)
- growth sensitivity score [4]: 0.72 (inactive)
